Results filed as inconclusive are left out. The source made the active and inactive calls. Calls come from the whole dose curve; as a rule, active = well fitted curve in the direction sought with a large enough effect; inconclusive = small, poorly fitted or top-dose-only effect, or another doubt; inactive = no such curve, though single readings can be large; an effect the other way counts as inactive or inconclusive. Where a SMILES comes first, the peptide text is derived from it. [ ]: non-standard residue; d: D form. ξ: configuration not given here. ξPhe(βξ-Me) = CC(c1ccccc1)C(N)C(=O)O; GABA = NCCCC(=O)O

The nature of test [1]: P-glycoprotein substrates identified in KB-3-1 adenocarcinoma cell line, qHTS therapeutic library screen (AID 1346986). Note: nearly all actives have a fitted effect of over 60% in size. The method, boiled down:
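Dose-response cytotoxicity, KB-3-1 vs P-gp-high KB-8-5-11, no colchicine in assay medium. Read: CellTiter-Glo at 72 h.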
For orientation: Quantitative high-throughput screening tests each substance at several concentrations.

Test [2] in a line: P-glycoprotein substrates identified in KB-8-5-11 adenocarcinoma cell line, qHTS therapeutic library screen (AID 1346987). Note: nearly all actives have a fitted effect of over 65% in size. The gist of the method: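 Human cervical adenocarcinoma KB-8-5-11 cells, selected in colchicine to over-express P-gp and assayed without it, were exposed for 72 h to titrated compounds. An ATP-based luminescent viability signal gave AC50.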

In the case of `CC1CCC2(C(=O)OC3OC(CO)C(O)C(O)C3O)CCC3(C(=O)O)C(=CCC4C5(C)CCC(OC6OC(C)C(O)C(O)C6O)C(C)(C)C5CCC43C)C2C1C` (configuration not stated), the Potency result in test [1] and in test [2] was “inactive” each time.
With `O=C(C1CC1)N1CC[C@@H](Cc2n[nH]c(=O)n2-c2ccc(-c3ccc4occc4c3)cc2)C1`, the Potency result in test [1] and in test [2] was “inactive” throughout.
As for `CC1=C2C3OC(=O)C(C)C3(O)CCC2(C)CCC1=O` (configuration not stated), the Potency entry in test [1] and in test [2] was “inactive” in each case.
With `C[C@@H]1C[C@H](O)/C=C/[C@H](O)[C@@H](O)CC(=O)O1`, the Potency result in test [1] and in test [2] was “inactive” in each case.
As to `C=CC1(C)C=C2C(=O)CC3C(C)(C)CCCC3(C(=O)O)C2(O)CC1` (configuration not stated), the Potency result in test [1] and in test [2] was “inactive” throughout.
Turning to `C=C1[C@H]2[C@H](O[C@@H]3O[C@H](COC(=O)/C=C/c4cc(OC)c(O)c(OC)c4)[C@@H](O)[C@H](O)[C@H]3O)OC=C(C(=O)O)[C@H]2C[C@@H]1O`, the Potency result in test [1] and in test [2] was “inactive” throughout.
As for `COC1CC(=O)CCC(C)OC(=O)CC1O` (configuration not stated), the Potency result in test [1] and in test [2] was “inactive” in each case.
Turning to `C[C@@H](O)[C@H](N)C(=O)N1CCC[C@H]1C(=O)N1CCC[C@H]1C(=O)N[C@H](C(N)=O)[C@@H](C)O` (H-TPPT-NH2), the outcome in test [1] and in test [2] was “inactive [at 9.29 µM]” in each case.
For the molecule `C[C@@H]1C[C@H]2[C@@H]3CCC4=CC(=O)C=C[C@]4(C)[C@@]3(F)[C@@H](O)C[C@]2(C)[C@@]1(O)C(=O)COP(=O)(O)O`, the Potency entry in test [1] and in test [2] was “inactive” each time.
For `O=c1ccn(C2OC(CO)C(O)C2O)c(=O)[nH]1` (configuration not stated), the Potency entry in test [1] and in test [2] was “inactive” each time.
Consider `CC1(C)CCC(C)(C)c2cc([C@@H](O)C(=O)Nc3ccc(C(=O)O)cc3F)ccc21`, for which the Potency entry in test [1] and in test [2] was “inactive” throughout.
Regarding `COc1cc(C(O)C(CO)Oc2ccc(CCCO[C@@H]3O[C@@H](C)[C@H](O)[C@@H](O)[C@H]3O)cc2OC)ccc1O` (some centres not stated), the Potency entry in test [1] and in test [2] was “inactive” in each case.
Consider `CCCn1cnc2c(NCc3ccccc3)nc(N[C@H](CC)CO)nc21`, for which the Potency result in test [1] and in test [2] was “inactive” each time.
On to `CCOc1ccc(-c2ccc(Cn3c(CC(C)(C)C(=O)O)c(SC(C)(C)C)c4cc(OCc5ccc(C)cn5)ccc43)cc2)cn1`, for which the Potency result in test [1] and in test [2] was “inactive” in each case.
With `CC(C)CC1NC(=O)C(C(C)c2ccccc2)NC(=O)C(C(C)C)NC(=O)C(C)NC(=O)CCCNC(=O)C(Cc2c[nH]c3ccccc23)NC(=O)C(C)NC1=O` (stereo not drawn) (cyclo([GABA]AV[ξPhe(βξ-Me)]LAW); configuration not given here), the Potency result in test [1] and in test [2] was “inactive” throughout.
As for `CC1CCC2(O1)C(C)(C)CC(O[C@@H]1O[C@H](CO[C@@H]3OC[C@](O)(CO)[C@H]3O)[C@@H](O)[C@H](O)[C@H]1O)CC2(C)O` (some centres not stated), the Potency result in test [1] and in test [2] was “inactive” in each case.
Regarding `C=C1C(=O)O[C@H]2[C@H]1[C@@H](OC(=O)C(C)CO)C[C@@]1(C)[C@H](O)CCC(=O)[C@H]21` (some centres not stated), the Potency entry in test [1] and in test [2] was “inactive” throughout.
For the molecule `CCC(C)C(=O)O[C@@H]1[C@@H](O)[C@@H](O[C@H]2O[C@H](CO)[C@@H](O)[C@H](O)[C@H]2O)O[C@H](CO)[C@H]1O` (some centres not stated), the Potency result in test [1] and in test [2] was “inactive” in each case.
Consider `COc1cc(CCc2ccccc2)c(C(=O)O)c2c1CC(C(C)(C)O)O2` (configuration not stated), for which the Potency entry in test [1] and in test [2] was “inactive” in each case.
For `CC(=O)Oc1cc2c(s1)CCN([C@H](C(=O)C1CC1)c1ccccc1F)C2`, the Potency result in test [1] and in test [2] was “inactive” each time.
`CC1=CC(=O)CC(C)(CO[C@@H]2O[C@H](CO)[C@@H](O)[C@H](O)[C@H]2O)C1(O)/C=C/C(C)=C/C(=O)O` (some centres not stated): the Potency entry in test [1] and in test [2] was “inactive” in each case.
